Compound activity: PubChem, several laboratories
TRPM1 prom inh: reduces MITF-dependent TRPM1 promoter luciferase signal; SK-MEL-5 TRPM1 promoter luciferase, 24 h; inhibition, % at 12.5 µM; 0.83% of 330,000 active;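 active = mean inhibition across replicates of 60% or more, whatever share of single replicates reaches that level; inconclusive = some that reach 60%, reason not given; inactive = mean inhibition across replicates below 60%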
TWEAK Fn14 block: TWEAK-Fn14 signaling inhibition. TWEAK-stimulated Fn14 reporter cells, luciferase luminescence, 8 h. inhibition, % at 10 µM. 2% of 360,000 active. AID 1159606; in the data active = inhibition above about 50%
LMP1 NFkB inh: Epstein-Barr LMP1 NF-kappaB reporter inhibition; LMP1-induced NF-kappaB luciferase reporter cells, luminescence; 0.69% of 350,000 active; AID 504558; inhibition, % at 12.5 µM; in the data active = inhibition above about 41%; inconclusive = no clear call, values can overlap the other calls;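 note: 0% = neutral control wells and 100% = reference inhibitor control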
Shn3 3UTR inh: reduces Shn3 3'UTR luciferase signal in osteoblasts. Clone20 osteoblast Shn3 3'UTR firefly luciferase, 24 h. inhibition, % at 12.5 µM. 0.52% of 360,000 active. AID 588674;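 active = mean inhibition of at least 75% with every replicate also reaching 75%; inconclusive = mean inhibition at least 75% but some replicate below; inactive = mean inhibition below 75%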;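 note: 0% = median of neutral control wells and 100% = pilot-screen positive control compound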
TROY NFkB inh: inhibitors of TROY-dependent NF-kB signaling; 0.98% of 360,000 active; inhibition, % at 10 µM; Q293 LMP1-TROYcd NF-kB luciferase reporter, 4 h;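 active = compounds whose plate-normalised and pattern-corrected inhibition of the luciferase reporter signal at the single screening dose is 50% or more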
Peg3 promoter: inhibitors of Peg3 promoter; 1.7% of 360,000 active; HeLa PEG-Prom luciferase reporter, luminescence, overnight; inhibition, % at 20 µM;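 active = inhibition of at least 50% at 20 µM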
* = called active by the depositor; ? = inconclusive; / = no result shown. In the library only some 4.1% were active in any assay of this set; here they are far more common.

SMILES	TRPM1 prom inh	TWEAK Fn14 block	LMP1 NFkB inh	Shn3 3UTR inh	TROY NFkB inh	Peg3 promoter
O=C(CCl)N1CCCC1c1ccc2c(c1)OCCO2 (centres undefined)	89.8*	24.9	-30.9	-7.9	-3.8	39.8
CN(CC(=O)Nc1ccc(Cl)cc1)C(=O)Cn1[nH]c(=O)c2ccccc2c1=O	-2.0	-12.9	-1.4	4.5	-8.6	25.8
O=c1[nH]c2ccc(Cl)cc2c(-c2ccccc2)c1SC(=S)N1CCOCC1	5.3	30.9	4.2	-6.2	19.6	37.3
O=C(C=Cc1ccccc1)c1c[nH]c2ccccc2c1=O	45.6	78.0*	-11.6	-23.8	3.3	96.6*
COc1ccc(CNc2nc3c(c(=O)n(Cc4ccc(F)cc4)c(=O)n3C)n2C)cc1	13.4	22.1	25.6	25.1	36.7	50.3*
CN(Cc1ccc(F)cc1)C(=O)CNC(=O)c1ccc2c(c1)OCO2	-6.2	-2.5	-1.0	8.7	5.2	-4.2
COc1cc(/C=C/C(=O)N2CCN(C(=O)/C=C/c3cc(OC)c(OC)c(OC)c3)CC2)cc(OC)c1OC	15.0	3.2	-7.7	-9.4	-3.3	-14.9
COc1cccc(-c2nc(NC(C)C)c3ccccc3n2)c1O	10.9	67.8*	5.6	10.7	27.9	37.1
O=C(CCc1nnc2ccc(N3CCCC3)nn12)Nc1cc(F)ccc1F	-13.6	-5.8	-1.8	6.1	21.2	-6.7
CCC(=O)C1CCCN(C(=O)c2ccc(OC3CCN(C(=O)CCOC)CC3)cc2)C1 (centres undefined)	12.7	87.8*	-0.5	4.0	10.2	6.6
CCOc1ccc(NS(=O)(=O)c2ccc(NC(=O)c3ccccn3)cc2)cc1	-5.0	-15.0	0.2	13.1	5.4	-22.4
COc1ccccc1C(=O)Nc1nnc(S(=O)(=O)N(C)Cc2ccccc2)s1	8.4	-0.3	-8.0	-27.4	11.8	-4.7
Cc1[nH]n(C(N)=S)c(=O)c1N=Nc1cccc([N+](=O)[O-])c1C	-73.3	-34.9	-10.8	-58.2	-32.5	-275.6
O=C(Nc1ccc2c(c1)OCCO2)C1CC(O)CN1C(=O)Nc1ccccc1 (centres undefined)	-7.7	35.7	-4.3	-1.4	7.0	2.1
Cc1nnn(-c2nonc2N)c1C(=O)N/N=C/c1ccccc1O	-4.7	-36.9	16.3	38.9	-16.4	11.7
Cc1ccc(CN(C(=O)COc2ccc(C)c(C)c2)C2CCS(=O)(=O)C2)o1 (centres undefined)	-4.9	-11.8	3.0	-13.4	-2.6	11.5
CC1CCN(C(=O)CN2c3cccc4cccc(c34)S2(=O)=O)CC1	14.8	9.3	2.4	42.5	-17.8	3.2
NC(Cc1ccc(C(F)(F)F)cc1)c1csc(Nc2cnccn2)n1 (centres undefined)	/	5.6	/	1.2	-1.6	2.1
CN(C(=O)c1cnc(N2CCN(c3ncccn3)CC2)c2ccccc12)c1ccc(Cl)cc1	-4.7	48.8	-1.8	11.7	40.7	61.6*
COc1ccccc1N1CCN(Cc2ccc(O)c3ncccc23)CC1	87.8*	7.8	72.7*	88.3*	1.8	34.2
CCO[C@@H]1OC(C(=O)NCc2nc3ccccc3[nH]2)=C[C@H](c2coc3ccccc3c2=O)[C@H]1CCCO	-1.7	-18.7	-2.4	4.5	4.1	-4.0
CCOc1ccc2nc(NC(=O)CSc3nnc(-c4ccncc4)n3CC3CCCO3)sc2c1 (centres undefined)	-38.2	-2.3	-18.0	-82.8	-69.2	-170.8
CC(C)(C)NC(=O)CSCc1ccc(Br)cc1	-6.0	1.8	-2.6	-1.1	2.6	-16.6
COc1cccc2cc(C(=O)N3CCc4ccccc43)c(=O)oc12	-7.9	50.4*	1.3	22.2	13.5	-55.8
COc1ccc(-c2cc(C3CCN(c4ccc(C(C)=O)cc4[N+](=O)[O-])CC3)[nH]n2)cc1	19.5	71.3*	4.0	?	73.5*	24.5
SMILES	TRPM1 prom inh	TWEAK Fn14 block	LMP1 NFkB inh	Shn3 3UTR inh	TROY NFkB inh	Peg3 promoter
CCCCN(CC)CCNC(=O)c1ccc2c(Cl)c3c(nc2c1)CCC3	-3.8	9.4	-2.9	-23.8	22.6	3.5
O=C1CC(SC(=NCc2ccc3c(c2)OCO3)Nc2ccccc2)C(=O)N1 (centres undefined)	-4.3	1.3	55.0*	-9.8	-11.0	-14.7
COc1cc(-c2noc(C)c2-c2ccc3[nH]ccc3c2)cc(OC)c1OC	32.2	55.9*	-2.9	10.2	11.8	-24.3
COc1cccc(C(=O)NCCCNc2nc3cc(C)cc(C)c3cc2C#N)c1	/	15.7	5.6	21.6	-4.5	66.0*
CCCCn1c(=N)n(CC(O)COc2cccc(C)c2)c2ccccc21 (centres undefined)	0.6	-52.8	-5.8	77.2	-5.8	69.7*
Cc1cc(C)cc(N=Cc2ccc([N+](=O)[O-])s2)c1	28.0	20.8	-7.6	10.0	-20.9	50.7*
CC(=O)Nc1ccc(S(=O)(=O)NCCC(=O)Nc2ccc(C)c(F)c2)cc1	-3.7	-12.4	-7.6	-6.6	-17.9	10.7
COc1ccc(C(=O)NCCn2cc(SCC(=O)NCc3ccco3)c3ccccc32)cc1	-3.3	45.5	-4.5	-4.2	63.7*	-92.9
O=C(N/N=C/c1ccco1)c1cc2ccccc2o1	-20.4	-10.4	-1.8	-1.0	1.5	-91.9
CCCCCCCCCCCC1=C(O)C(=O)C=C(O)C1=O	2.0	4.5	-4.4	15.6	9.6	33.3
Cn1nnnc1Sc1ncnc2scc(-c3cc4ccccc4o3)c12	100.3*	103.0*	62.4*	62.3	75.8*	100.3*
COc1cc(NC(=O)c2noc3c2CCC3)c(OC)cc1Cl	10.9	-0.7	-0.3	-22.4	-10.0	21.9
CCC(=O)Nc1nnc(C)s1	3.5	58.3*	3.1	-8.1	/	8.4
O=C(c1ccccc1Cl)N1N=C(c2cccs2)CC1c1cccc(O)c1 (centres undefined)	3.9	-3.5	-0.6	-6.4	-74.1	10.0
COCc1ccc(C(=O)N2CCCC(C(=O)c3ccc(Cl)cc3C)C2)o1 (centres undefined)	17.4	-13.4	0.6	4.2	2.0	11.9
Cc1ccc(NC(=O)c2cc(N3C(=O)C=CC3=O)ccc2N2CCOCC2)cc1Cl	78.1*	-0.8	0.7	76.0	-13.1	92.6*
Cc1ccc(OCC(O)Cn2c(=N)n(CCN3CCCCC3)c3ccccc32)cc1 (centres undefined)	24.5	-88.6	-38.7	80.4	4.9	78.3*
COc1ccc(OC)c(NC(=O)COC(=O)c2c3c(nc4ccccc24)CCCC3)c1	-11.0	55.1*	31.3	90.0*	29.0	78.2*
Cc1ccc(C)c(NCCC#N)c1	-9.1	9.9	9.9	-21.0	8.8	10.6
CCOC(=O)C1(Cc2cccc(OC)c2)CCCN(C(=O)c2ccc(OC)o2)C1 (centres undefined)	-85.6	98.0*	-28.6	-62.9	-96.5	-217.3
